# According to PubChem BioAssay AID1345083 (National Center for Advancing Translational Sciences (NCATS), 2018):
# Out of some 94,000 compounds screened, about 6,200 (6.6%) were called active. About 31% were inconclusive and are not listed. Calls come from the whole dose curve; as a rule, active = well fitted inhibition curve with a large enough effect; inconclusive = small, poorly fitted or top-dose-only effect; inactive = flat fitted curve, though single readings scatter. For the sample, actives were picked, then their nearest neighbours and some compounds at random.
# Assay: Cytotoxic Profiling in HEK 293 Cell Line of Diverse Libraries Using Quantitative High-Throughput Screening; note: nearly all actives have a fitted effect of over 60% in size
# Details: HEK 293 viability, ATP luminescence (CellTiter-Glo), 48-72 h; series mostly up to 115 µM; activity change, negative = cytotoxicity: at the top concentration
# Summary of the method: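 HEK 293 cells seeded at 250 cells/well were exposed to compound for 48 or 72 hr at 37 degree Celsius. Viability taken as ATP content by CellTiter-Glo luminescence.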
# % is set by controls: 0 for no effect and ±100 for the full control effect; potency is the fitted concentration of half-maximal effect.
Compound,"activity change, negative = cytotoxicity",Potency,outcome
Cc1ccc(S(=O)(=O)N[C@@H]2CCOC[C@H]2OCC(=O)O)cc1,0.393% (inactive),,
CC(C)c1ccc(S(=O)(=O)N(C)CC2CCOC2)cc1 (stereo unspecified),-18% (inactive),,
O=C1Cc2c(-c3ccc(F)cc3F)n[nH]c2CN1Cc1ccccc1F,-17.9% [at 172 µM] (inactive),,
Cc1cccc(OCCc2noc(C3CCCN(Cc4ccccc4C#N)C3)n2)c1 (stereo unspecified),,89.1 µM (active),
O=C(NC1CCNC1)C1CCN(c2nc(-c3ccccc3)nc3c2CCC3)CC1 (stereo unspecified),,35.5 µM (active),
CC(C)C1=NOC2(CCN(C3CCCCC3)CC2)C1,4.53% [at 172 µM] (inactive),,
COCc1nnc2n1CCC(NC(=O)CCc1c(C)nn(C)c1C)CC2 (stereo unspecified),-4.91% (inactive),,
CCOc1ccc(C(=O)N2CCC(n3cc(-c4nc(C)no4)nn3)C2)cc1 (stereo unspecified),2.35% (inactive),,
COc1ccc(-c2cc(C[C@H]3CNCC[C@H]3CC(=O)NCCN(C)C)no2)cc1,0.101% [at 172 µM] (inactive),,
Cc1ccc(Cl)cc1NC(=O)CN1C(=O)NC(c2ccc(Cl)cc2)C2=C1COC2=O (stereo unspecified),,12.6 µM (active),
COCC1CN(C(C)=O)CC12CCN(Cc1cccc(C#N)c1)CC2 (stereo unspecified),0.069% (inactive),,
O=C(C1CCOC1)N1CCC(N(Cc2ccccc2)C2CCOCC2)CC1 (stereo unspecified),,89.1 µM (active),
O=C(NCC1CCN(c2cc(-c3ccc(Cl)cc3)[nH]n2)CC1)c1ccc(=O)[nH]c1,-5.24% (inactive),,
COc1ccc(CNC(=O)[C@@H]2Cc3cn(Cc4ccncc4)c4cccc(c34)[C@H](CC(C)C)N2)cc1,,39.8 µM (active),
CC(c1cccs1)N(C)[S+](=O)([O-])c1cccc(C(F)(F)F)c1 (stereo unspecified),-22.4% (inactive),,
CN(C)CCNC(=O)C[C@@H]1c2nc(NC(=O)c3ccc(C(C)(C)C)cc3)sc2C[C@@H]2[C@](C)(CO)[C@H](O)CC[C@]21C,,31.6 µM (active),
Cc1ccc(CC(=O)N2CCC(Cc3nc(-c4cnccn4)no3)CC2)cc1,-11% (inactive),,
Cc1cccc(C(=O)N2CCC(CC(=O)NCc3ccccc3)C2)c1 (stereo unspecified),-0.159% (inactive),,
CCCCN1C(=O)C(CC(=O)N2CCCCC2)Sc2ncccc21 (stereo unspecified),-19.9% (inactive),,
O=C(NCc1ccc(C(F)(F)F)cc1)c1ccc2nnc(-c3ccc(C(F)(F)F)cc3)n2c1,,35.5 µM (active),
CS(=O)(=O)N1CCCN(C(=O)CN2CCCCCC2)CCNC(=O)CC1c1ccccc1 (stereo unspecified),-21.6% (inactive),,
CC(=O)N1CCCN(C(=O)C2CCCCN2Cc2ccc(-c3ccsc3)cc2)CC1 (stereo unspecified),-10.1% (inactive),,
O=C(NCC1CCCO1)c1noc(-c2ccccc2F)n1 (stereo unspecified),-1.98% (inactive),,
COCCNC(=O)c1cnc2n[nH]c(-c3ccccc3OC)c2n1,-20.1% [at 172 µM] (inactive),,

Compound,"activity change, negative = cytotoxicity",Potency,outcome
CCCN1C(=O)[C@H]2CC[C@@H]1CN(C(=O)c1nc(-c3ccccc3)[nH]c1C)C2,1.99% (inactive),,
Cc1ccc(CN[C@@H]2CO[C@H](CNC(=O)N3CCOCC3)[C@H]2O)cc1,,,inactive [at 172 µM]
COc1ccc(NC(=O)N2CCCC(Cc3noc(-c4ccccc4)n3)C2)cc1 (stereo unspecified),,35.5 µM (active),
c1cncc(CN2CC(Oc3ccc4c(c3)OCO4)C2)c1,,,inactive [at 172 µM]
CCC(=O)N1CCC(CC(=O)N2CCOCC2)C1 (stereo unspecified),7.81% (inactive),,
CCOc1ccccc1CN1CCC2(CCN(Cc3cncs3)CC2)Oc2ccccc21,,44.7 µM (active),
O=C(c1cccs1)C1CCCN(C(=O)COc2ccc(F)cc2F)C1 (stereo unspecified),-46.5% (inactive),,
O=C(c1cccc(Br)c1)N1CCN(C2CCN(Cc3ccccn3)C2=O)CC1 (stereo unspecified),-2.68% (inactive),,
COc1cc(=O)n2c(c1C(=O)Nc1ccc(Cl)c(F)c1)CCCC2,-15.7% (inactive),,
Cn1nccc1C(=O)NC1CCCN(c2cc(N3CCCC3)ncn2)C1 (stereo unspecified),-1.62% (inactive),,
COc1ccc(CNC(=O)N2CCC3(CC2)CC(OCC2CC2)CCO3)cc1 (stereo unspecified),-2.8% (inactive),,
COc1ccc(CNC(=O)c2ccc3c(c2)N(C)C2CCCCN2C3=O)c(OC)c1 (stereo unspecified),1.55% (inactive),,
N#Cc1cccc(C(=O)Nc2ccc([C@H]3OCC(=O)N(Cc4ccccc4)[C@@H]3CO)cc2)c1,-23.9% (inactive),,
CC1=NS(=O)(=O)N(Cc2ccc(Cl)cc2)C=C1C(=O)O,-2.93% (inactive),,
COc1ccc(CNC[C@H]2O[C@H](Cc3cc(-c4ccc(OC)cc4)on3)CC[C@@H]2O)cc1,,35.5 µM (active),
COCCNC(=O)CN1C(=O)NC2(CCC(C(C)(C)C)CC2)C1=O (stereo unspecified),-19.9% (inactive),,
COc1ccccc1-c1ccc(CN2CCCCC2C(=O)NCc2cccc(Cl)c2)cc1 (stereo unspecified),,22.4 µM (active),
Cc1ccc(N2CC(Cc3ccccc3)N(C(=O)c3ccnn3C)CC2=O)cc1 (stereo unspecified),-1.24% (inactive),,
CC(C)Oc1cccc(-c2n[nH]c3c2CC(=O)N(Cc2ccccc2)C3)c1,-22.1% [at 172 µM] (inactive),,
Cc1cc(C(=O)N2CCC(N3C(=O)C(OCC4CC4)C34CCOCC4)CC2)nn1C (stereo unspecified),-6.69% (inactive),,
O=C(C1CCN([S+](=O)([O-])c2cccc(C(F)(F)F)c2)CC1)N1CCC(N2CCCC2=O)CC1,-5.24% (inactive),,
CN1Cc2ccc(CN(C)C(=O)C3CCN(Cc4ccco4)CC3)cc2C1,-4.77% (inactive),,
O=C(O)c1ccc2c(c1)CC(=O)N2Cc1cccc(F)c1,4.64% (inactive),,
COc1ccccc1C(=O)N1CCC2(CCC(=O)N(Cc3ccccc3)CC2)CC1,,,inactive

Compound,"activity change, negative = cytotoxicity",Potency,outcome
COc1cccc(S(=O)(=O)N2CCC(n3cnnc3C3CC3)CC2)c1,-22.4% (inactive),,
O=C(NCc1ccccc1-n1cncn1)C1CC(=O)N(Cc2ccccn2)C1 (stereo unspecified),-7.73% (inactive),,
COCc1cc(=O)n(CC(=O)Nc2ccc(Cl)cc2)c(N2CCOCC2)n1,-23.5% (inactive),,
O=C(NC1CC1)c1ccc(N2CC3CC(C2)[C@H]2CCCC(=O)N2C3)nc1 (stereo partly specified),-6.11% (inactive),,
COc1cccc(NC(=O)N[C@H]2CCN(C(=O)C=C(C)C)[C@@H]2C(=O)N[C@@H](Cc2cccs2)C(N)=O)c1,-0.217% (inactive),,
O=C(O)C[C@@H]1CCN(C(=O)c2ccc(C(F)(F)F)cc2)C[C@@H]1CCN1CCN(c2ccc(F)cc2)CC1,0.723% (inactive),,
CC(=O)N1CCC(N2CCOC[C@H]2c2ncc(-c3ccc(Cl)s3)[nH]2)CC1,-6.25% [at 172 µM] (inactive),,
CC(C)S(=O)(=O)N1CCC(N2CC(OCC3CC3)C23CCCCC3)CC1 (stereo unspecified),-25.7% (inactive),,
Cc1noc(C)c1[S+](=O)([O-])NC1CCN(Cc2cccc(-c3ccc(F)c(F)c3)c2)CC1,,25.1 µM (active),
COc1ccc(CN2CCC3(CC2)COc2ccccc2CN3)cc1,3.7% (inactive),,
Cc1ccc(-c2cc(C(=O)N3CCOCC3)c3cnn(C)c3n2)c(C)c1,-12.7% (inactive),,
COc1ccccc1-c1cnc(NC(=O)c2ccc(Cl)cc2)c2c1CCO2,,63.1 µM (active),
CN1C[C@@H](NC(=O)c2cnccn2)C[C@H]1c1nc(-c2ccc3c(c2)OCO3)no1,-7.22% [at 172 µM] (inactive),,
CSCC(=O)N1CCc2[nH]nc(-c3ccc4c(c3)OCO4)c2C1,-4.07% (inactive),,
Cn1cccc1C(=O)N1CC[C@@H]2NC(=O)[C@H]3C[C@H](NC(=O)C4CC4)CN3C(=O)[C@H]21,,,inactive [at 172 µM]
CCC(CC)N1CCN(C(=O)c2ccc3c(c2)N(S(C)(=O)=O)CC3)CC1,-6.68% (inactive),,
Cn1ncc2c(C(=O)NCC(F)(F)F)cc(-c3ccc(C(F)(F)F)cc3)nc21,0.478% (inactive),,
COc1ccc(-c2ccc(C(=O)N3CCN(C(=O)c4cccc(Cl)c4)CC3)cc2)nn1,-0.234% (inactive),,
CCN1C(=O)COC[C@@H]1C(O)c1ccc(NC(=O)Cc2ccc(OC)cc2)cc1 (stereo partly specified),-8.19% [at 172 µM] (inactive),,
CC1=C[C@@H](CN2CCCC2)[C@H](C(C)C)C[C@H]1Cc1nnc(-c2ccc([N+](=O)[O-])cc2)o1,,35.5 µM (active),
O=C(NC[C@H]1Cn2c(-c3ccc(F)cc3)cnc2CO1)C1CC1,-2.09% [at 172 µM] (inactive),,
Cc1csc(CCNC(=O)C[C@H]2NC(=O)c3ccccc3NC2=O)n1,-0.645% (inactive),,
N#Cc1ccc(-c2nc(C(=O)NC3CCCCCC3)no2)cc1,5.1% (inactive),,
